# Test results as given in PubChem BioAssay (NCI).
# Where “and” joins values, the source holds several entries; their conditions need not be identical. Equal values may be shown once. About 79,000 compounds went through this panel and 15% of them were active in at least one assay; those are over-represented in the sample as a whole. Some compounds were tested as several samples or in several runs, with calls that do not always agree. Calls of active or inactive are those of the source. No stated cut-off is given here; in the data, active means growth inhibition above about 70%; inactive means the rest.
# Columns and labels:
# [1] = NCI Yeast Anticancer Drug Screen. Data for the rad52 strain (AID 147);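 further: 0% = growth of vehicle-treated control cultures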; conditions: S. cerevisiae rad52 mutant growth inhibition, stronger effect = higher value
# How it was run: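 Vehicle-treated cultures served as the reference for growth inhibition of compound-exposed yeast bearing a DNA repair mutation.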
# [2] = NCI Yeast Anticancer Drug Screen. Data for the wt1 strain (AID 149);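 further: 0% = growth of vehicle-treated wt1 cultures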; conditions: S. cerevisiae wt1 strain (SPY 50644) growth inhibition, stronger effect = higher value
# How it was run: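 Readout: yeast growth inhibition, normalised to vehicle controls, in the wt1 strain exposed to test compounds.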
# [3] = NCI Yeast Anticancer Drug Screen. Data for the rad50EPP+ strain (AID 151);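 further: 0% = growth of vehicle-treated control cultures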; conditions: S. cerevisiae rad50 mutant strain, stronger effect = higher value
# How it was run: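 In this screen, rad50EPP+ yeast were exposed to compounds. Growth inhibition was scored against vehicle-treated controls.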
# [4] = NCI Yeast Anticancer Drug Screen. Data for the rad50 strain (AID 155);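 further: 0% = growth of vehicle-only cultures of the same strain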; conditions: S. cerevisiae rad50 strain growth inhibition, stronger effect = higher value
# How it was run: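 Compounds were tested on a yeast strain with an engineered DNA damage repair alteration; the reported value is growth inhibition normalised to vehicle treatment.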
# [5] = NCI Yeast Anticancer Drug Screen. Data for the mec2-1 strain (AID 157); conditions: S. cerevisiae mec2-1 strain, stronger effect = higher value
# How it was run: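 Vehicle-treated cultures served as reference for growth inhibition of compound-exposed mec2-1 yeast.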
# [6] = NCI Yeast Anticancer Drug Screen. Data for the rad14 strain (AID 159);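 further: 0% = growth of vehicle-treated control cultures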; conditions: S. cerevisiae rad14 strain growth inhibition, stronger effect = higher value
# How it was run: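 Compound-treated yeast with a defined DNA-repair lesion; growth inhibition normalised to vehicle-treated cultures.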
# [7] = NCI Yeast Anticancer Drug Screen. Data for the sgs1 mgt1 strain (AID 161);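 further: 0% = growth of cultures given vehicle only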; conditions: S. cerevisiae sgs1 mgt1 strain, stronger effect = higher value
# How it was run: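 Read-out: growth inhibition vs vehicle controls. Cells: mutant yeast strain deficient in DNA damage repair.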
# [8] = NCI Yeast Anticancer Drug Screen. Data for the CLN2oe strain (AID 163);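 further: 0% = growth of vehicle-only control cultures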; conditions: S. cerevisiae CLN2oe strain, stronger effect = higher value
# How it was run: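 Inhibition relative to vehicle-treated yeast is reported. Cells: strain with genetic alteration in cell-cycle control, grown with compound.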
# [9] = NCI Yeast Anticancer Drug Screen. Data for the cln2 rad14 strain (AID 165);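 further: 0% = growth equal to vehicle treated cultures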; conditions: S. cerevisiae cln2 rad14 strain, stronger effect = higher value
# How it was run: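 Each compound was tested on cln2 rad14 yeast. Inhibition of growth was calculated against vehicle-exposed controls.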
# [10] = NCI Yeast Anticancer Drug Screen. Data for the bub3 strain (AID 167); conditions: S. cerevisiae bub3 mutant strain, stronger effect = higher value
# How it was run: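 Growth of a checkpoint-deficient yeast mutant is measured after compound exposure. Values represent inhibition relative to vehicle.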
# [11] = NCI Yeast Anticancer Drug Screen. Data for the wt2 strain (AID 169);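 further: 0% = growth of vehicle-treated yeast cultures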; conditions: S. cerevisiae wt2 strain growth inhibition, stronger effect = higher value
# How it was run: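 Inhibition of yeast growth was determined after compound treatment, normalised to controls receiving only vehicle.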
# [12] = NCI Yeast Anticancer Drug Screen. Data for the mlh1 strain (AID 171);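 further: 0% = growth of vehicle-treated control cultures of the same strain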; conditions: S. cerevisiae mlh1 strain growth inhibition, stronger effect = higher value
# How it was run: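 Vehicle-normalised growth inhibition of a repair- or checkpoint-altered yeast strain following compound treatment.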
# [13] = NCI Yeast Anticancer Drug Screen. Data for the sgs1 strain (AID 173);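 further: 0% = growth of vehicle-only control cultures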; conditions: S. cerevisiae sgs1 mutant, stronger effect = higher value
# How it was run: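 Screen format: yeast with repair or checkpoint alterations, compound exposure, growth read relative to vehicle.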
# [14] = NCI Yeast Anticancer Drug Screen. Data for the mlh1 rad18 strain (AID 175); conditions: S. cerevisiae mlh1 rad18 strain growth inhibition, stronger effect = higher value
# How it was run: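 Vehicle-treated cultures served as the reference for growth inhibition in a yeast strain carrying DNA damage repair alterations exposed to each compound.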
# [15] = NCI Yeast Anticancer Drug Screen. Data for the rad18 strain (AID 177); conditions: S. cerevisiae rad18 mutant growth inhibition, stronger effect = higher value
# How it was run: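 Test articles were incubated with altered yeast defective in DNA damage repair. Results are given as inhibition of growth versus vehicle.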
# [16] = NCI Yeast Anticancer Drug Screen. Data for the mgt1 strain (AID 153); conditions: S. cerevisiae mgt1 mutant growth inhibition, stronger effect = higher value
# How it was run: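 mgt1 strain exposed; growth vs vehicle control recorded as inhibition.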
# [17] = at 5.0 µM (retest, dose inferred, filed as 0.5)
# [18] = at 50.0 µM (retest, dose inferred, filed as 5.0)
smiles,measurement,setting,value
COc1cc([C@@H]2c3cc4c(cc3[C@@H](Nc3ccc(NC(=O)c5cc([N+](=O)[O-])cn5C)cc3)[C@H]3COC(=O)[C@H]23)OCO4)cc(OC)c1O,growth inhibition,[1]; at 1.2 µM,25% (inactive)
same,growth inhibition,[1]; at 3.7 µM,84% (active)
same,growth inhibition,[1]; at 11.0 µM,92% (active)
same,growth inhibition,[1]; at 33.0 µM,91% (active)
same,growth inhibition,[1]; at 100.0 µM,93% (active)
same,growth inhibition,[2]; at 1.2 µM,9% (inactive)
same,growth inhibition,[2]; at 3.7 µM,20% (inactive)
same,growth inhibition,[2]; at 11.0 µM,26% (inactive)
same,growth inhibition,[2]; at 33.0 µM,32% (inactive)
same,growth inhibition,[2]; at 100.0 µM,36% (inactive)
same,growth inhibition,[3]; at 1.2 µM,4% (inactive)
same,growth inhibition,[3]; at 3.7 µM,10% (inactive)
same,growth inhibition,[3]; at 11.0 µM,27% (inactive)
same,growth inhibition,[3]; at 33.0 µM,14% (inactive)
same,growth inhibition,[3]; at 100.0 µM,22% (inactive)
same,growth inhibition,[4]; at 1.2 µM,11% (inactive)
same,growth inhibition,[4]; at 3.7 µM,74% (active)
same,growth inhibition,[4]; [17],92% (active) and 96% (active)
same,growth inhibition,[4]; at 11.0 µM,88% (active)
same,growth inhibition,[4]; at 33.0 µM,92% (active)
same,growth inhibition,[4]; [18],95% (active) and 97% (active)
same,growth inhibition,[4]; at 50.0 µM,67.5% (inactive) and 75.9% (active)
same,growth inhibition,[4]; at 100.0 µM,92% (active)
same,growth inhibition,[5]; at 1.2 µM,-16% (inactive)
same,growth inhibition,[5]; at 3.7 µM,6% (inactive)
same,growth inhibition,[5]; [17],38% (inactive) and 52% (inactive)
same,growth inhibition,[5]; at 11.0 µM,42% (inactive)
same,growth inhibition,[5]; at 33.0 µM,66% (inactive)
same,growth inhibition,[5]; [18],79% (active) and 96% (active)
same,growth inhibition,[5]; at 50.0 µM,67.5% (inactive) and 74.8% (active)
same,growth inhibition,[5]; at 100.0 µM,74% (active)
same,growth inhibition,[6]; at 1.2 µM,4% (inactive)
same,growth inhibition,[6]; at 3.7 µM,16% (inactive)
same,growth inhibition,[6]; at 11.0 µM,18% (inactive)
same,growth inhibition,[6]; at 33.0 µM,50% (inactive)
same,growth inhibition,[6]; at 100.0 µM,59% (inactive)
same,growth inhibition,[7]; [17],16% (inactive) and 54% (inactive)
same,growth inhibition,[7]; [18],53% (inactive) and 93% (active)
same,growth inhibition,[7]; at 50.0 µM,47.5% (inactive) and 67% (inactive)
same,growth inhibition,[8]; at 1.2 µM,19% (inactive)
same,growth inhibition,[8]; at 3.7 µM,23% (inactive)
same,growth inhibition,[8]; at 11.0 µM,44% (inactive)
same,growth inhibition,[8]; at 33.0 µM,58% (inactive)
same,growth inhibition,[8]; at 100.0 µM,77% (active)
same,growth inhibition,[9]; [17],16% (inactive) and 22% (inactive)
same,growth inhibition,[9]; [18],50% (inactive) and 84% (active)
same,growth inhibition,[9]; at 50.0 µM,47% (inactive) and 49.9% (inactive)
same,growth inhibition,[10]; at 1.2 µM,-10% (inactive)
same,growth inhibition,[10]; at 3.7 µM,0% (inactive)
same,growth inhibition,[10]; [17],19% (inactive) and 42% (inactive)
same,growth inhibition,[10]; at 11.0 µM,14% (inactive)
same,growth inhibition,[10]; at 33.0 µM,36% (inactive)
same,growth inhibition,[10]; [18],46% (inactive) and 90% (active)
same,growth inhibition,[10]; at 50.0 µM,26.8% (inactive) and 51.2% (inactive)
same,growth inhibition,[10]; at 100.0 µM,43% (inactive)
same,growth inhibition,[11]; at 1.2 µM,-28% (inactive)
same,growth inhibition,[11]; at 3.7 µM,-12% (inactive)
same,growth inhibition,[11]; at 11.0 µM,-8% (inactive)
same,growth inhibition,[11]; at 33.0 µM,6% (inactive)
same,growth inhibition,[11]; at 100.0 µM,17% (inactive)
same,growth inhibition,[12]; at 1.2 µM,-15% (inactive)
same,growth inhibition,[12]; at 3.7 µM,5% (inactive)
same,growth inhibition,[12]; at 11.0 µM,22% (inactive)
same,growth inhibition,[12]; at 33.0 µM,39% (inactive)
same,growth inhibition,[12]; at 100.0 µM,53% (inactive)
same,growth inhibition,[13]; at 1.2 µM,-6% (inactive)
same,growth inhibition,[13]; at 3.7 µM,6% (inactive)
same,growth inhibition,[13]; at 11.0 µM,30% (inactive)
same,growth inhibition,[13]; at 33.0 µM,44% (inactive)
same,growth inhibition,[13]; at 100.0 µM,49% (inactive)
same,growth inhibition,[14]; [17],37% (inactive) and 80% (active)
same,growth inhibition,[14]; [18],62% (inactive) and 95% (active)
same,growth inhibition,[14]; at 50.0 µM,20.1% (inactive) and 74.3% (active)
same,growth inhibition,[15]; at 1.2 µM,-9% (inactive)
same,growth inhibition,[15]; at 3.7 µM,3% (inactive)
same,growth inhibition,[15]; at 11.0 µM,27% (inactive)
same,growth inhibition,[15]; at 33.0 µM,43% (inactive)
same,growth inhibition,[15]; at 100.0 µM,53% (inactive)
O=C(O)C1CC(c2ccccc2)=NN1c1ccccc1 (stereo not drawn),growth inhibition,[1]; at 1.2 µM,-28% (inactive)
same,growth inhibition,[1]; at 3.7 µM,-9% (inactive)
same,growth inhibition,[1]; at 11.0 µM,4% (inactive)
same,growth inhibition,[1]; at 33.0 µM,58% (inactive)
same,growth inhibition,[1]; at 100.0 µM,95% (active)
same,growth inhibition,[2]; at 1.2 µM,-60% (inactive)
same,growth inhibition,[2]; at 3.7 µM,-56% (inactive)
same,growth inhibition,[2]; at 11.0 µM,-50% (inactive)
same,growth inhibition,[2]; at 33.0 µM,-11% (inactive)
same,growth inhibition,[2]; at 100.0 µM,93% (active)
same,growth inhibition,[3]; at 1.2 µM,-17% (inactive)
same,growth inhibition,[3]; at 3.7 µM,-17% (inactive)
same,growth inhibition,[3]; at 11.0 µM,-9% (inactive)
same,growth inhibition,[3]; at 33.0 µM,-3% (inactive)
same,growth inhibition,[3]; at 100.0 µM,51% (inactive)
same,growth inhibition,[16]; at 1.2 µM,-48% (inactive)
same,growth inhibition,[16]; at 3.7 µM,-56% (inactive)
same,growth inhibition,[16]; at 11.0 µM,-41% (inactive)
same,growth inhibition,[16]; at 33.0 µM,-1% (inactive)
same,growth inhibition,[16]; at 100.0 µM,95% (active)
same,growth inhibition,[4]; at 1.2 µM,-10% (inactive)
same,growth inhibition,[4]; at 3.7 µM,-11% (inactive)
same,growth inhibition,[4]; [17],27% (inactive)
same,growth inhibition,[4]; at 11.0 µM,-1% (inactive)
same,growth inhibition,[4]; at 33.0 µM,33% (inactive)
same,growth inhibition,[4]; [18],84% (active)
same,growth inhibition,[4]; at 50.0 µM,19.4% (inactive)
same,growth inhibition,[4]; at 100.0 µM,95% (active)
same,growth inhibition,[5]; at 1.2 µM,-45% (inactive)
same,growth inhibition,[5]; at 3.7 µM,-53% (inactive)
same,growth inhibition,[5]; [17],27% (inactive)
same,growth inhibition,[5]; at 11.0 µM,-42% (inactive)
same,growth inhibition,[5]; at 33.0 µM,-43% (inactive)
same,growth inhibition,[5]; [18],84% (active)
same,growth inhibition,[5]; at 50.0 µM,59.8% (inactive)
same,growth inhibition,[5]; at 100.0 µM,92% (active)
same,growth inhibition,[7]; [17],-12% (inactive)
same,growth inhibition,[7]; [18],25% (inactive)
same,growth inhibition,[7]; at 50.0 µM,58.6% (inactive)
same,growth inhibition,[8]; at 1.2 µM,-5% (inactive)
same,growth inhibition,[8]; at 3.7 µM,17% (inactive)
same,growth inhibition,[8]; at 11.0 µM,22% (inactive)
same,growth inhibition,[8]; at 33.0 µM,29% (inactive)
same,growth inhibition,[8]; at 100.0 µM,97% (active)
same,growth inhibition,[9]; [17],-15% (inactive)
same,growth inhibition,[9]; [18],-61% (inactive)
same,growth inhibition,[9]; at 50.0 µM,62.8% (inactive)
same,growth inhibition,[10]; at 1.2 µM,-28% (inactive)
same,growth inhibition,[10]; at 3.7 µM,-22% (inactive)
same,growth inhibition,[10]; [17],-7% (inactive)
same,growth inhibition,[10]; at 11.0 µM,-20% (inactive)
same,growth inhibition,[10]; at 33.0 µM,-10% (inactive)
same,growth inhibition,[10]; [18],78% (active)
same,growth inhibition,[10]; at 50.0 µM,46% (inactive)
same,growth inhibition,[10]; at 100.0 µM,94% (active)
same,growth inhibition,[11]; at 1.2 µM,-38% (inactive)
same,growth inhibition,[11]; at 3.7 µM,-46% (inactive)
same,growth inhibition,[11]; at 11.0 µM,-36% (inactive)
same,growth inhibition,[11]; at 33.0 µM,0% (inactive)
same,growth inhibition,[11]; at 100.0 µM,98% (active)
